ELG1 genotox – qHTS screen for small molecules that induce genotoxicity in human embryonic kidney (HEK293T) cells expressing luciferase-tagged ELG1. HEK293T ELG1-luciferase reporter, luminescence, 16 h. Potency, µM (highest dose often 46 µM), for inactives: at the top dose activity change, positive = activation, actives largely listed as activators. actives 1.3% (n = 330,000). AID 504466, 2011; further: % of control where 0% means no effect; nearly all actives have a fitted effect of over 60% in size
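After overnight (16 hr) compound treatment at 37 °C, ELG1-luciferase HEK293T cells were lysed with ONE-Glo; luminescence quantified 30 min later at room temperature.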
MCF10A rereplic – A quantitative high throughput screen for small molecules that induce DNA re-replication in MCF 10a normal breast cells; MCF 10A DNA re-replication, Hoechst nuclear intensity, 48 h; Potency, µM (highest dose often 46.1 µM), inactives show at the top dose activity, positive = re-replication, actives largely listed as activators; actives 2.9% (n = 350,000); further: % of control where 0% means no effect; nearly all actives have a fitted effect of over 50% in size
AT treatment – qHTS Assay for Identifying a Potential Treatment of Ataxia-Telangiectasia | Potency, µM (doses to about 57.5 µM), for the others: top-dose activation, actives largely listed as activators | F2112 A-T fibroblasts, KAP-1 phosphorylation AlphaLISA; neocarzinostatin DNA damage 30 min before lysis | actives 0.19% (n = 320,000); further: % of control where 0% means no effect; nearly all actives have a fitted effect of over 45% in size
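hTERT-immortalized A-T patient fibroblasts (F2112), 500 cells/well in OPTI-MEM, 1% FBS, got compounds for 60 min, then NCS for 30 min at 37C. Lysates were then assayed for phospho-KAP-1 by AlphaLISA (anti-pKAP1 donor, anti-KAP1 acceptor beads), 6 hr at 25C.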
ELG1 DNA repair – qHTS screen for small molecules that inhibit ELG1-dependent DNA repair in human embryonic kidney (HEK293T) cells expressing luciferase-tagged ELG1; HEK293T ELG1-luciferase reporter, luminescence, 16 h; DNA damage induced by 5-fluorouridine; Potency, µM (titrated, usually from 46.1 µM), inactives show at the highest dose activity change, negative = inhibition, usual class: inhibitors; actives 2.3% (n = 330,000); AID 504467, 2011; further: on the % scale 0 is the no-effect control and ±100 the full control effect; nearly all actives have a fitted effect of over 55% in size
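Quantitative HTS, concentration-response format. 2,000 cells/well co-treated with 5-fluorouridine and compound, 16 hr in 5% CO2 at 37 °C; ONE-Glo luminescence read after 30 min.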
SW480 rereplic – A quantitative high throughput screen for small molecules that induce DNA re-replication in SW480 colon adenocarcinoma cells; SW480 DNA re-replication, Hoechst DNA content imaging, 48 h; Potency, µM (series often up to 46.1 µM), without a hit: at the top dose re-replication activation, most hits filed as activators; actives 1.8% (n = 340,000); AID 624297, 2012; further: % of control where 0% means no effect; nearly all actives have a fitted effect of over 55% in size
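Quantitative HTS format with DMSO vehicle controls; 48 hr drug incubation at 37 C, then 40 min Hoechst staining and scanning imager measurement at 405 nm excitation.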
p53 reactivation – qHTS assay for re-activators of p53 using a Luc reporter; H1299 p53-A138V BP100-luciferase reporter, luminescence, 24 h; Potency, µM (doses to about 92.2 µM), for the others: at the highest dose activity change, positive = activation, hits mostly activators; actives 0.063% (n = 320,000); AID 504706, 2011; further: % of control where 0% means no effect; nearly all actives have a fitted effect of over 45% in size
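H1299 (p53-null), stable ts p53-A138V + BP100-Luc; 1000 cells/well, Opti-MEM/10% FBS; cpd 4 pt, 1:5; 24 h, 37 deg C, 5% CO2; detection reagent 10 min RT; luminescence.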
Active calls of the source: *; ? = inconclusive; . = no result shown; [ ] = remark or other dose. Hits are enriched below; roughly 7.1% of the tested compounds scored in any of these assays. The call rests on the fitted dose curve; in most records, active means well fitted curve in the direction sought with a large enough effect; inconclusive means small, poorly fitted or top-dose-only effect, or another doubt; inactive means no such curve, though single readings can be large; an effect the other way counts as inactive or inconclusive. Potency means the concentration at half of the fitted maximal effect.

SMILES	ELG1 genotox	MCF10A rereplic	AT treatment	ELG1 DNA repair	SW480 rereplic	p53 reactivation
O=C1NC(CCc2ccccc2)C(=O)N1CCOc1ccccc1 (configuration not stated)	-1%	6.5µM*	3%	3%	-41%	-2%
N/C(=N\OC(=O)c1cc(-c2ccccc2)nc2ccccc12)c1ccccn1	-8%	4%	19%	18µM*	-6%	7%
CC1CCCC(C)N1CCCNC(=O)Cn1ncc2c3ccccc3n(C)c2c1=O (configuration not stated)	0%	2%	7.1µM*	17%	-1%	4%
COc1cc2ncnc(NCc3ccccc3)c2cc1OC	0%	6.5µM*	-3%	?	-4%	-20%
CC1=NN(c2ccc(C)cc2)C(=O)/C1=C\c1ccc(Br)s1	14%	6%	21%	?	.	1%
CC(C)[C@H]1COCCS(=O)(=O)N1Cc1ccccc1-c1ccc(F)cc1	-4%	16%	4%	2%	?	6%
CC(=O)N1CCSc2ccc(S(=O)(=O)Nc3cccc(C)c3)cc21	-10%	0%	4%	?	-12%	-4%
CC(C)(C)OC(=O)NCc1ccc(CNC(=O)c2nc[nH]c2C(=O)N2CCc3ccccc3C2)cc1	-6%	?	8%	?	6%	8%
S=c1[nH]cc(Oc2ccc(Cl)cc2Cl)c(=S)[nH]1	.	16µM*	.	.	?	.
O=C(O)c1cc(N/N=C/c2c(O)ccc3ccccc23)ccc1Cl	15µM*	6%	0%	?	-9%	?
O=C(Nc1ccccc1)OCCOc1ccccc1	12µM*	-10%	-3%	?	8%	?
O=C(O)c1ccccc1NS(=O)(=O)c1cccc(-n2sc3ccccc3c2=O)c1	-8%	15µM*	-7%	15%	?	18%
O=C(CCN1CCCC1)Nc1ccccc1	0%	0%	-1%	4%	-1%	-5%
Cc1ccc(Nc2nc3c(s2)CCC3)c(C)c1	21µM*	10%	-2%	?	13%	?
CCc1cccc(CC)c1NC(=O)/C(C#N)=C/c1ccccc1C(F)(F)F	-6%	12µM*	15%	?	-80%	-35%
Cc1ccc(NC(=O)N2CCc3ccccc3C2)cc1	8.2µM*	-4%	-4%	?	-7%	20%
O=S(=O)(c1cccc(-c2csc(N/N=C/c3ccco3)n2)c1)N1CCOCC1	-15%	15%	46%	23µM*	1%	2%
O=C(Nc1ccc2[nH]c(=S)sc2c1)c1ccccc1	?	6%	2%	?	-5%	8%
CCOC(=O)c1sc2ncn(CC(=O)N(CC)CC)c(=O)c2c1C	-3%	15µM*	1%	18%	?	-1%
Clc1ccc(-n2ncc3c(NCCN4CCOCC4)ncnc32)cc1	3.7µM*	?	-5%	?	2%	?
CCCn1ncc(CN2CCC(C(=O)Nc3cccc(-c4cccc(F)c4)c3)CC2)c1C	2%	?	-12%	-28%	?	?
Cc1nc(N)nc(N)c1-c1ccc([N+](=O)[O-])cc1	.	17%	.	.	14%	.
O=C(NC1CC2CCCC(C1)N2C(=S)Nc1ccccc1)C1CC1 (configuration not stated)	7%	6%	2%	-8%	-5%	10%
c1ccc(CCNc2nc(-c3ccncc3)nc3ccccc23)cc1	-16%	?	-19%	15µM*	21µM*	1%
C#CCOCCOCCOCCNc1nc(N2CCN(C(=O)[C@H](CCCCN)n3cc([C@@H](N)CC(C)C)nn3)CC2)nc(N2CCN(C(=O)[C@H](CCCCN)n3cc([C@@H](N)CC(C)C)nn3)CC2)n1	3%	-4%	2%	13%	8%	0%
SMILES	ELG1 genotox	MCF10A rereplic	AT treatment	ELG1 DNA repair	SW480 rereplic	p53 reactivation
N#Cc1ccsc1NC(=O)c1ccc(Cl)c([N+](=O)[O-])c1	-1%	5%	30%	?	-24%	26%
CCCCCn1c(N)c(C#N)c2nc3ccccc3nc21	1%	-2%	13%	-2%	-1%	-3%
CCCC(=O)NC(=S)Nc1ccc(NC(=O)c2cccs2)cc1	13%	0%	6%	?	0%	14%
COc1ccc(CC(=O)N(Cc2ccccc2)c2ccccc2)cc1S(=O)(=O)N1CCOCC1	-19%	-5%	5%	16µM*	?	-33%
COc1cccc(NC(=O)CSc2nc3n[nH]c(C)c3c(=N)n2-c2cccc(OC)c2)c1	-7%	13%	2%	?	3%	-5%
O=C(Nc1ccc2c(c1)OCCO2)Nc1ccc2c(c1)OCO2	?	1%	-2%	?	1%	-8%
Cc1ccc(S(=O)(=O)NC2CC2)cc1[N+](=O)[O-]	1%	-14%	1%	-7%	?	0%
Cc1nnc(-c2ccccc2)c(=O)n1/N=C/c1c(O)ccc2ccccc12	-14%	16%	11%	?	6.5µM*	9%
CCOC(=O)Cc1cnc(NC(=O)CSc2nc(C)cc(C)n2)s1	-13%	4%	1%	-27%	-4%	-2%
CCOC(=O)c1c(C)[nH]c(C(=O)N2CCN(C(=O)OCC)CC2)c1C	2%	-2%	5%	0%	-24%	-2%
CCSC1=N/C(=C\c2ccccc2)C(=O)N1c1ccc(OC)cc1	-3%	15µM*	0%	20%	18µM*	-3%
CCC(C)Sc1cccc(-c2nc3ccc(C)cn3c2NCc2ccccc2)c1 (configuration not stated)	-10%	12µM*	22µM*	?	?	14%
Cc1ccc(C(=O)NNS(=O)(=O)c2ccc(F)cc2)cc1	-5%	16%	-13%	?	-2%	16%
CCN(CC)Cc1c(O)ccc2cc(-c3nc4ccccc4n3C)c(=O)oc12	3%	?	22µM*	?	?	5%
Cn1c(C(=O)OC(C(=O)NC2CCCC2)c2cccnc2)cc2sccc21 (configuration not stated)	2%	10µM*	-3%	-2%	?	-10%
CCOC(=O)CC1C(=O)NCCN1C(=O)c1cccc(OC)c1 (configuration not stated)	0%	1%	-9%	-4%	-15%	-4%
